Reference: PubChem BioAssay (NCATS)
Records with an inconclusive call do not appear. Active and inactive are the calls of the source. Calls follow the shape of the dose curve; as a rule, active = well fitted curve in the direction sought with a large enough effect; inconclusive = small, poorly fitted or top-dose-only effect, or another doubt; inactive = no such curve, though single readings can be large; an effect the other way counts as inactive or inconclusive.

test: Quantitative highthroughput screen to assess conditional lethalithy of NOMO1 cells grown in RPMI1640 with dialyzed fetal bovine serum (RPMI+ds) (AID 1963877); conditions: NOMO1 in RPMI+dialyzed FBS viability, ATP luminescence, 48 h; series mostly up to 45.8 µM; viability: at the top concentration; also: nearly all actives have a fitted effect of over 30% in size;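 as to viability: 100% = DMSO control wells and 0% = empty wells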
Method in brief: (§1)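 Each medium arm—HPLM with 10% dialyzed FBS, or RPMI1640 with 5 mM glucose and 10% untreated or dialyzed FBS—was screened against an 11-point, 3-fold compound titration for 48 h at 37 °C, with CellTiter-Glo luminescence as endpoint.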
Potency is read from the fitted curve at half-maximal effect.

Compound | Potency | viability
C[C@H]1[C@H](O)O[C@@H]2O[C@@]3(C)CC[C@@H]4[C@H](C)CC[C@@H]1[C@@]24OO3 | 2090 nM (active) | –
COc1ccc(-c2cc(=O)c3c(O)cc(O[C@@H]4O[C@H](CO[C@@H]5O[C@@H](C)[C@H](O)[C@@H](O)[C@@H]5O)[C@@H](O)[C@H](O)[C@@H]4O)cc3o2)cc1O | – | 103% (inactive)
Nc1nc(=O)n([C@H]2CSC(CO)O2)cc1F (some centres undefined) | – | 97.1% (inactive)
COc1ccc2cc1Oc1ccc(cc1)C[C@H]1c3cc(c(OC)cc3CCN1C)Oc1c(OC)c(OC)cc3c1[C@H](C2)N(C)CC3 | – | 87.4% (inactive)

test: Quantitative highthroughput screen to assess conditional lethalithy of NOMO1 cells grown in Human Plasma-Like Medium with dialyzed fetal bovine serum (HPLM+ds) (AID 1963878); conditions: NOMO1 AML cells in HPLM+ds, CellTiter-Glo viability, 48 h; series mostly up to 45.8 µM; viability: at the top concentration; also: nearly all actives have a fitted effect of over 35% in size;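 as to viability: 100% = DMSO wells and 0% = empty wells on each plate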
Method in brief: as §1

Compound | Potency | viability
NS(=O)(=O)OC[C@@H]1C[C@@H](n2ccc3c(N[C@H]4CCc5ccccc54)ncnc32)C[C@H]1O | 590 nM (active) | –
CCC(=O)N[C@H]1CC[C@H](C(=O)N(C)c2ccc(-c3nc4ccccc4o3)cc2)C1 | – | 78.8% (inactive)
CCNC(=O)[C@H]1O[C@@H](n2cnc3c(N)nc(NCCc4ccc(CCC(=O)O)cc4)nc32)[C@H](O)[C@H]1O | – | 95.2% (inactive)
CC(C)(C)OC(=O)N[C@H]1CCCCCC=C[C@@H]2C[C@@]2(C(=O)NS(=O)(=O)C2CC2)NC(=O)[C@@H]2C[C@@H](OC(=O)N3Cc4cccc(F)c4C3)CN2C1=O | – | 97.4% (inactive)
CC(C)CN(C[C@@H](O)[C@H](Cc1ccccc1)NC(=O)O[C@H]1CO[C@H]2OCC[C@H]21)S(=O)(=O)c1ccc(N)cc1 | – | 96.1% (inactive)
Cc1nc(NC(=O)N2CCC[C@@H]2C(N)=O)sc1-c1ccnc(C(C)(C)C(F)(F)F)c1 | 2640 nM (active) | –
CC(C)(C)NC(=O)[C@H]1CN(Cc2cccnc2)CCN1C[C@@H](O)C[C@@H](Cc1ccccc1)C(=O)N[C@H]1c2ccccc2C[C@H]1O | – | 75.9% (inactive)
Cc1c(Cn2c(C)nc3c(C(=O)O)cc(N4CCOCC4)cc32)cccc1C(F)(F)F | 26400 nM (active) | –
C=CC1=C(C(=O)O)N2C(=O)[C@@H](NC(=O)C(=NO)c3csc(N)n3)[C@H]2SC1 | – | 96.4% (inactive)
C[C@]12CCC(=O)C=C1CC[C@@H]1[C@H]2[C@@H](O)C[C@@]2(C)[C@H]1CC[C@]2(O)C(=O)CO | – | 93.7% (inactive)
O=c1c2ccccc2nc2n1CCc1c-2[nH]c2ccccc12 | – | 81.6% (inactive)
CC1(C)OC2CC3C4CC(F)C5=CC(=O)C=CC5(C)C4C(O)CC3(C)[C@]2(C(=O)CO)O1 (some centres undefined) | – | 93% (inactive)
O=C1Nc2ccc(I)cc2C1=Cc1cc(Br)c(O)c(Br)c1 | – | 87.5% (inactive)
CC(=O)OCC(=O)[C@@]12N=C(C)O[C@H]1C[C@H]1[C@@H]3CCC4=CC(=O)C=C[C@]4(C)[C@@H]3[C@@H](O)C[C@@]12C | – | 76.8% (inactive)
COC1=C2C[C@@H](C)C[C@H](OC)[C@@H](O)[C@@H](C)C=C(C)[C@H](OC(N)=O)[C@@H](OC)C=CC=C(C)C(=O)NC(=CC1=O)C2=O | 18700 nM (active) | –
CN(N=O)C(=O)N[C@H]1C(O)OC(CO)[C@@H](O)[C@H]1O (some centres undefined) | – | 88.1% (inactive)
OCC(O)C(O)C(O)CO (centres undefined) | – | 99.9% (inactive)
Cc1ccc(C2=Nc3ccc(Cl)cc3OC2)cc1 | – | 79.4% (inactive)
Cc1cc(CS(=O)(=O)c2ccccc2)cc(OCc2ccc(CN3CCC[C@H]3CO)cc2)c1 | 662 nM (active) | –
C=CCNC1=C2C[C@@H](C)C[C@H](OC)[C@@H](O)[C@@H](C)C=C(C)[C@H](OC(N)=O)[C@@H](OC)C=CC=C(C)C(=O)NC(=CC1=O)C2=O | 5900 nM (active) | –

Compound | Potency | viability
CNC(=O)[C@H](CC1=CN=C2C=CCC=C12)NC(=O)[C@@H](CC(=O)NO)CC(C)C | 5900 nM (active) | –
NC(=O)c1cccc(N)c1 | – | 87.3% (inactive)
O=C(C=Cc1ccc(/C=C/C(=O)Nc2ccc(C3=NCCN3)cc2)cc1)Nc1ccc(C2=NCCN2)cc1 | – | 102% (inactive)
CC(=O)[C@]1(O)Cc2c(O)c3c(c(O)c2[C@@H](O[C@H]2C[C@H](N)[C@@H](O)[C@H](C)O2)C1)C(=O)c1ccccc1C3=O | 2960 nM (active) | –
COc1ccc2ccc(=O)oc2c1CC=C(C)C | – | 86.3% (inactive)
COc1ccc(C(C)=O)c(O)c1 | 935 nM (active) | –
Cn1cc(-c2ccc3nnc(C(F)(F)c4ccc5ncccc5c4)n3n2)cn1 | – | 75.3% (inactive)
Fc1ccc(C(c2ccc(F)cc2)N2CCN(CC=Cc3ccccc3)CC2)cc1 | – | 94.2% (inactive)
N#CC(=C(O)c1ccc(Cl)cc1Cl)c1nc2cc(Cl)ccc2c(=O)[nH]1 | – | 105% (inactive)
CC(C)c1nn(-c2c(Cl)cccc2Cl)c2nc(Cc3ccc(OCCO)cc3)[nH]c(=O)c12 | 118 nM (active) | –
NC(=O)c1nnn(Cc2cc(Cl)c(C(=O)c3ccc(Cl)cc3)c(Cl)c2)c1N | – | 70.9% (inactive)
OC(CN1CCN(c2cccc(Cl)c2)CC1)C(c1ccccc1)c1ccccc1 (centres undefined) | 148 nM (active) | –
Cc1ccc(Nc2cc(-c3cccc(N4C(=O)c5ccccc5C4=O)c3)ncn2)cc1NS(C)(=O)=O | – | 80.1% (inactive)
C=C1C[C@@]2(O)O[C@@]3(C[C@H]2C(C)C)[C@H](C)CC[C@H]13 | – | 90.6% (inactive)
CC(C=CC=C(C)C=CC1=C(C)CCCC1(C)C)=CC=CC=C(C)C=CC=C(C)C=CC1=C(C)CCCC1(C)C | – | 99% (inactive)
N#CC(=C1Nc2ccccc2S1)c1ccnc(OCc2ccc(CN3CCOCC3)cc2)n1 | 6620 nM (active) | –
C[C@H]1[C@H](O)O[C@@H]2O[C@@]3(C)CC[C@@H]4[C@H](C)CC[C@@H]1[C@@]24OO3 | 2090 nM (active) | –
COc1ccc(-c2cc(=O)c3c(O)cc(O[C@@H]4O[C@H](CO[C@@H]5O[C@@H](C)[C@H](O)[C@@H](O)[C@@H]5O)[C@@H](O)[C@H](O)[C@@H]4O)cc3o2)cc1O | – | 111% (inactive)
Nc1nc(=O)n([C@H]2CSC(CO)O2)cc1F (some centres undefined) | – | 97.6% (inactive)
COc1ccc2cc1Oc1ccc(cc1)C[C@H]1c3cc(c(OC)cc3CCN1C)Oc1c(OC)c(OC)cc3c1[C@H](C2)N(C)CC3 | – | 77.4% (inactive)
